# CYP2C9 activ – human CYP2C9 activators, primary screen, biochemical, luminescence. recombinant CYP2C9, luciferin-H conversion; stronger effect = higher value; factor 1 = untreated enzyme, 0 = blocked. activation factor at 5 µM. Cytochrome P450 2C9 (Homo sapiens), P11712. AID 1024, 2008. 96,000 compounds, 1.4% hits;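 active means activation factor of 2 or more for CYP2C9 at a 5 µM dose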;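 further: 0 = sulfaphenazole-blocked wells and 1 = vehicle-only wells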
# CYP2C19 act – human CYP2C19 activators, primary screen, biochemical, luminescence | Cytochrome P450 2C19 (Homo sapiens), P33261 | recombinant CYP2C19, luciferin-H EGE luminescence; stronger effect = higher value; 0 = fully inhibited enzyme, 1 = untreated enzyme | activation factor at 5 µM | 96,000 tested, under 10 active | AID 1025, 2008;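 active means activation factor of at least 2 at 5 µM in the primary screen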;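 further: 0 = wells with 2.5 mM tranylcypromine and 1 = vehicle-only wells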
# CYP2C19 inh – blockers of cytochrome P450 2C19 activity – biochemical, luminescence, ADME assay, primary screen; P33261; CYP2C19 Supersomes, luciferin-H EGE luminescence, 30 min; inhibition, % at 5 µM; 96,000 compounds, 21% hits;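 active means CYP2C19 inhibition above a set limit at 5 µM in the primary screen, cut at about 50% in these data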;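 further: plate controls were negative control wells for no effect and 2.5 mM tranylcypromine positive control for full effect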
# CYP2C9 inhib – blockers of cytochrome P450 2C9 activity – biochemical, luminescence, ADME assay, primary screen; P11712; inhibition, % at 5 µM; CYP2C9 Supersomes, luciferin-H conversion; AID 777, 2007; 96,000 compounds, 20% hits;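 active means blocking of liver enzyme CYP2C9 beyond about 50% at 5 µM, limit read from the data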
# Measles CPE – compounds protecting cells from measles virus cytopathic effect, primary screen, measles RdRp inhibitor project, single point, MLSMR library, absorbance | Measles virus-infected cells, CPE protection | protection (pct of control), % at 4 µM | 140,000 compounds, 1.5% hits | AID 841, 2007; in the data active means protection mostly above about 24%, no sharp cut-off; inactive means mostly below about 26%
# Numbers without * were called inactive; · = no result given. Shown are actives, neighbours in structure and some others; about 22% of the full set was active somewhere.
SMILES,CYP2C9 activ,CYP2C19 act,CYP2C19 inh,CYP2C9 inhib,Measles CPE
Nc1cc(C(F)(F)F)cc2c1SCC(=O)N2,·,·,·,·,4
COc1ccccc1C(N)=S,·,·,·,·,1
Oc1ccc(Br)cc1-c1nc2cnccn2c1NC1CCCC1,0.5,0.6,40,50,11
O=C(COC(=O)c1cccc(S(=O)(=O)NCc2ccccc2)c1)Nc1ccccc1OC(F)F,0.8,0.4,60*,21,9
Cc1ccc(S(=O)(=O)N2CCC(C(=O)N3CCC[C@H]3C(=O)NC3CCS(=O)(=O)C3)CC2)cc1 (some centres not stated),1.1,1.1,-8,-13,27
Cc1cc(C)c(S(=O)(=O)Nc2cccc3nsnc23)c(C)c1,0.2,0.5,49,83*,17
Cc1ccc(C2C(C#N)=C(N)Oc3c2c(=O)n(C)c(=O)n3C)cc1 (configuration not stated),0.4,0.8,17,56*,3
O=c1[nH]c(SCc2n[nH]c(=S)n2-c2ccccc2)nc2ccccc12,0.2,0.3,73*,80*,12
COc1ccc(-n2c(SCC(=O)Nc3nc(C)cs3)nnc2-c2ccoc2C)cc1,·,·,·,·,9
COc1ccc(CNC(=O)C(c2ccco2)N(C(=O)c2csnn2)c2cccc(C)c2C)cc1 (configuration not stated),·,·,·,·,8

# Screening results from PubChem BioAssay.
